# Assay results reported in PubChem BioAssay AID504652 (National Center for Advancing Translational Sciences (NCATS), 2011).
# Where “and” joins values, the source holds several entries; their conditions need not be identical. Equal values may be shown once. The campaign covered roughly 360,000 compounds. About 11,000 (3.1%) were called active. Cut-off read from the data, not from the text of the source: active = activity change below about -30%; inactive = the rest. What follows is part of a selection rich in actives, with near analogues and random picks from the rest. The source holds several records for some structures; these can differ, active in one and inactive in another.
# Target: D(1A) dopamine receptor (Homo sapiens) (UniProt P21728)
# Experiment: Antagonist of Human D 1 Dopamine Receptor: qHTS
# Conditions: HEK293 TREx D1 cells, calcium flux, dopamine EC80; at 10 µM; stronger effect = lower value
# Excerpt: Dopamine receptors (DARs) are involved in the etiology and/or therapy of a number of neuropsychiatric and endocrine disorders. For instance, all receptor-based antiparkinsonian drugs work via stimulating the […] DAR subtype whereas all FDA-approved antipsychotic agents are antagonists of this receptor. […] There are three different types of allosteric modulators that we are seeking, two of which will stimulate or augment receptor signaling, allosteric agonists and potentiators, while the third, allosteric antagonists, will attenuate receptor signaling. The present primary screening assay measures compound antagonism after an EC80 addition of dopamine by tracking calcium flux in a […], inducible Hek293 Trex D1 cell line. NIH Chemical Genomics Center [NCGC] NIH Molecular Libraries Probe Centers Network [MLPCN] MLPCN Grant: NS064831-01 Assay Submitter (PI): David Sibley
# Freshly passaged cells are plated in 1536 well black, clear bottom plates at a density of 4000 cells/well in 3 ul of complete media containing 1x tetracycline inducer. After an overnight incubation at 30 C in 5% CO2, cells are loaded with 2 ul of the no wash Calcium Assay Kit (ABD Bioquest) and incubated at room temperature for 30 to 90 minutes. Agonist read: A 10 cycle (1 second/cycle) baseline measurement is taken and then the FDSS online 1536 pintool delivers 23 nl of compound library (as well as dopamine controls) to the plate. The plate is measured for kinetically at 1 cycle/sec for 180 seconds. Following the 180 second read, 1 ul of an EC80 (negative modulation assay) is delivered by an onboard pipette head. Measurements are taken kinetically for an additional 180 seconds.
# % is set by controls: 0 for no effect and ±100 for the full control effect.
# D(1A) dopamine receptor (Homo sapiens), sequence (P21728 whole entry, looked up): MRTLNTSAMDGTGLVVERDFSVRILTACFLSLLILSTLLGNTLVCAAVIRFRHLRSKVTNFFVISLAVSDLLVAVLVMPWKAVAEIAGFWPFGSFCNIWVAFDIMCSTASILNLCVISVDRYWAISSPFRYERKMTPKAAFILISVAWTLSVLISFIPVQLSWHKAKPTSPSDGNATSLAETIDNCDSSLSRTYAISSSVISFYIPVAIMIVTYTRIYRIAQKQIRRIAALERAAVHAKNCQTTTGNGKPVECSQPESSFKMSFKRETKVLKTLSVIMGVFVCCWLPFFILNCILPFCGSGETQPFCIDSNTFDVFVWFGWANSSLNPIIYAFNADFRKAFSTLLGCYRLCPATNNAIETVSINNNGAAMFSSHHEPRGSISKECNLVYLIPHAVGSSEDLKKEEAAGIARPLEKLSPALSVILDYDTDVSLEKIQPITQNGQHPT
row,SMILES,"activity change, negative = inhibition"
1,COc1ccc(NC(=O)c2cnc(Nc3ccc(C)c(Cl)c3)c3ccccc23)cc1OC,0.261% (inactive)
2,O=C(Cc1csc(Nc2nc(=S)[nH]c3ccccc23)n1)NCCCN1CCN(c2cccc(Cl)c2)CC1,-56.6% (active)
3,Cc1cc2c(cc3c(SCc4nc(-c5ccccc5)oc4C)nnc(C)n32)o1,-21.6% (inactive)
4,CCOC(=O)c1c(NC(=O)/C=C/c2ccc(OC)cc2)sc2c1CCC(C)C2 (stereo not drawn),-4.93% (inactive)
5,O=C(CN1C(=O)COc2ccc(S(=O)(=O)N3CCOCC3)cc21)N1CCN(c2cccc(Cl)c2)CC1,-5.01% (inactive)
6,Cc1cccc(OCCSc2nc3ccc(NC(=O)COc4ccccc4C)cc3s2)c1,5.79% (inactive)
7,O=C(Nc1cc(C(F)(F)F)ccc1Cl)c1cc2nc(-c3ccc4c(c3)OCO4)cc(C(F)(F)F)n2n1,12.4% (inactive)
8,COc1cccc(CNC(=O)C2CCC(CNS(=O)(=O)c3cccs3)CC2)c1 (stereo not drawn),-1.65% (inactive)
9,CCOc1ccc(CCNC(=O)c2ccc3c(c2)sc2nc(-c4ccc(F)cc4)cn23)cc1OCC,0.197% (inactive)
10,CCN(CC)c1ccc(NC(=O)CN2C(=O)c3cccnc3Oc3ccc(Cl)cc32)c(C)c1,-6.59% (inactive)
11,CCCCOc1ccc(CSC(=N)N)cc1[N+](=O)[O-],25.1% (inactive)
12,O=C(c1ccc(Oc2ccc(Cl)cc2)c([N+](=O)[O-])c1)N1CCCC1,-38.6% (active)
13,COc1ccc(Cl)cc1NC(=O)Cn1c(=O)c2ccccc2n2nncc12,3.48% (inactive)
14,CCC1CCCCN1C(=O)Cn1c(=O)n(CCCCCC(=O)NCc2ccccc2)c(=O)c2sccc21 (stereo not drawn),-26.9% (inactive)
15,COc1cc(OC)c(-n2c(C)cc(C=O)c2C)cc1Cl,14.6% (inactive)
16,CCOC(=O)C1CCN(c2csc3ccc(C)cc3c2=O)CC1,6.24% (inactive)
17,CCCSC(=S)NC1CCS(=O)(=O)C1 (stereo not drawn),-7.48% (inactive)
18,O=C(CSc1nnc(SCc2ccc(F)cc2)s1)Nc1ccc(C(=O)O)cc1,6.86% (inactive)
19,Cc1ccc(S(=O)(=O)N2CCC(C(=O)Nc3cc(C)ccc3C)CC2)cc1,7.91% (inactive)
20,O=C(C1CCC1)N1CCN(c2ccccc2)CC1,6.47% (inactive)
21,CC(Oc1ccc(F)cc1F)C(=O)/C=C/N(C)C (stereo not drawn),2.85% (inactive)

row,SMILES,"activity change, negative = inhibition"
1,O=C(CO/N=C/c1ccc(OC(F)F)cc1)NCc1ccc(F)cc1,-6.98% (inactive)
2,O=C(Nc1ccc2c(c1)OCO2)C1CC1(Cl)Cl (stereo not drawn),-9.18% (inactive)
3,CSc1ccccc1NC(=O)CCS(=O)(=O)c1nc(-c2cccs2)cc(C(F)(F)F)n1,2.34% (inactive)
4,COc1ccc(-c2cccc(NS(=O)(=O)c3cc(C)c(OC)c(C)c3C)c2)nn1,-20.7% (inactive)
5,C1=C(CCNc2ncnc3c2cnn3-c2ccccc2)CCCC1,-10.6% (inactive)
6,S=c1[nH]nc(-c2ccco2)n1/N=C/c1ccc(Br)s1,-38.6% (active)
7,CCc1ccc(CNC(=O)c2ccc(CS(=O)c3ccc(Br)cc3)o2)cc1 (stereo not drawn),6.94% (inactive)
8,CCOC(=O)c1ccc(N2C(=O)c3[nH]nc(-c4ccccc4)c3C2c2ccc(C(C)C)cc2)cc1 (stereo not drawn),49.1% (inactive)
9,CCOc1ccccc1NC(=O)CN1CCCN(Cc2cccc(Cl)c2)S1(=O)=O,2.3% (inactive)
10,CCn1cc(CN2CCC(C(=O)Nc3cccc(-c4cccc(Cl)c4)c3)CC2)c(C)n1,-1.32% (inactive)
11,Cc1cc(NS(=O)(=O)c2ccc3oc(=O)c4ncn(C)c4c3c2)ccc1Br,-1.47% (inactive)
12,COc1ccc(Nc2cc(C(=O)NCCCN(C)c3ccccc3)c3ccccc3n2)c(OC)c1,-3.52% (inactive)
13,Cc1cc2c(cc1S(=O)(=O)CCC(=O)Nc1ccc(OC(F)(F)F)cc1)OCC(=O)N2,-0.986% (inactive)
14,CCOc1ccc(NC(=O)N(CCC(C)C)C(C)c2ccco2)cc1 (stereo not drawn),-66.3% (active)
15,O=C(CSc1ccc([N+](=O)[O-])cn1)Nc1ccc(N2CCOCC2)c(Cl)c1,-35.4% (active)
16,COc1ccc(C(=O)Nc2onc3c2CCCC3)cc1,-17.5% (inactive)
17,COC(=O)C1=CN(C)C=C(C(=O)OC)C1c1ccc(Cl)cc1Cl,-50.3% (active)
18,COc1ccc(N2C(=O)CS(=O)(=O)C23C(=O)N(Cc2ccc(C)cc2)c2ccccc23)cc1Cl (stereo not drawn),-16% (inactive)
19,CCOc1ccc(NC(=O)c2c(NC(=O)Cc3ccccc3)sc3c2CCCCC3)cc1,0.456% (inactive)
20,COc1ccc(-n2c(SCC(=O)NCc3ccco3)nnc2-c2c[nH]c3ccccc23)cc1,-90% (active)
21,CCCCN(CC)CCCNC(=O)c1nn(C)c2c1CS(=O)(=O)c1ccccc1-2,4.54% (inactive)

row,SMILES,"activity change, negative = inhibition"
1,O=C(CSc1nnc(-c2cccs2)n1Cc1ccco1)c1ccc2c(c1)OCO2,-31.7% (active)
2,CCOc1ccc(S(=O)(=O)N(CC(=O)NCCSCc2ccc(C)cc2)c2ccccc2)cc1,-1.46% (inactive)
3,Cc1ccc(CCNC(=O)c2ccc3c(c2)nc2n3CCC(C)C2)cc1 (stereo not drawn),-13.4% (inactive)
4,O=C1C(F)N([S+](=O)([O-])c2ccc3c(c2)OCCO3)CCN1[S+](=O)([O-])c1c(F)cccc1F (stereo not drawn),-5.38% (inactive)
5,CCOC(=O)c1c(N)n(-c2cccc(C)c2C)c2nc3ccccc3nc12,-1.89% (inactive)
6,CCOc1ccc(CN(C)C(=O)c2ccc(=O)[nH]c2)cc1,10.3% (inactive)
7,COc1ccc(CNS(=O)(=O)c2cc(-c3cc(C)no3)ccc2C(C)C)cc1,-31% (active)
8,O=C(Nc1ccc(-c2nc3cc(NC(=O)c4ccccc4Cl)ccc3o2)cc1)c1ccccc1Cl,6.02% (inactive)
9,CCc1nn(CCCC(=O)NC(C)c2ccccc2)c(=O)c2cc3occc3n12 (stereo not drawn),5.05% (inactive) and -4.27% (inactive)
10,O=C(CCc1cn(Cc2ccc(F)cc2)c2ccccc12)NC1CCCCC1,-2.06% (inactive)
11,O=C(NCCCN1CCOCC1)c1cc(-c2ccc(Cl)cc2)on1,7.89% (inactive)
12,CSc1ccccc1OCc1cc(C(=O)N(C)CCc2c(C)n[nH]c2C)no1,-4.34% (inactive)
13,CCOC(=O)c1cc(NC(=O)c2ccc(Cl)cc2)c(=O)oc1-c1ccccc1,-34.6% (active)
14,Cn1c(CC(=O)Nc2ccccc2)nnc1SCC(=O)c1ccccc1,-16.4% (inactive)
15,COc1ccc(O)c(C(=O)c2cnc3c(c2)c(-c2ccc(F)cc2)c(C#N)c(=O)n3C)c1,0.727% (inactive)
16,Cc1cc(Cl)ccc1OCCCC(=O)NCc1ccccn1,-2.23% (inactive)
17,CCOC(=O)CCC(=O)OCC(=O)NC(C)C1CC2CCC1C2 (stereo not drawn),-3.11% (inactive)
18,O=C(NCC(c1cccnc1)N1CCc2ccccc21)c1cccc(C(F)(F)F)c1 (stereo not drawn),4.34% (inactive)
19,Cc1ccc(NC(=O)c2ccc(S(=O)(=O)NCC3CCCO3)cc2)cc1C (stereo not drawn),-12% (inactive)
20,CCCN(CC1COc2ccccc2O1)C(=S)Nc1ccc(C)cc1 (stereo not drawn),-12.3% (inactive)
21,CC(C)(C)c1ccc(C(CC(=O)O)NS(=O)(=O)Cc2ccccc2)cc1 (stereo not drawn),-2.49% (inactive)

row,SMILES,"activity change, negative = inhibition"
1,COc1ccc(C(=O)NC2CC2)cc1OC1CCN(Cc2ccc(SC)cc2)CC1,-63.9% (active)
2,O=C(c1cc(-c2ccc(Cl)cc2)on1)N1CCN(c2ccccc2)CC1,8.05% (inactive)
3,COc1ccccc1OCc1ccc(C(=O)NC(C)c2ccccc2)o1 (stereo not drawn),10.5% (inactive)
4,CCC(C(=O)OCC(=O)Nc1c(Cl)cc(Cl)cc1Cl)c1ccccc1 (stereo not drawn),-5.4% (inactive)
5,O=C(Nc1ccc(F)cc1F)c1cnn(-c2ccc(F)cc2)c1-n1cccc1,1.78% (inactive)
6,CC(=O)Nc1cc(C(=O)NCc2ccc(F)cc2)ccc1Sc1ccc(F)cc1,3.13% (inactive)
7,O=C(CSc1ncn[nH]1)Nc1nsc(-c2ccccc2)n1,1.31% (inactive)
8,CCn1cc(C(=O)NCc2ccc3c(c2)OCO3)c2cc(OC)c(OC)cc2c1=O,-40.7% (active)
9,COc1ccc(-c2[nH]c3c(c2-c2c(-n4cccc4)n(C)c(=O)n(C)c2=O)c(=O)n(C)c(=O)n3C)cc1,1.12% (inactive)
10,CCOc1ccc(N(Cc2ccccc2)C(=O)c2nc(S(C)(=O)=O)ncc2Cl)cc1,-4.67% (inactive)
11,Cc1ccc(-c2nnc(Nc3cccc(Br)c3)c3ccccc23)cc1S(=O)(=O)NCC1CCCO1 (stereo not drawn),-11.8% (inactive)
12,Cc1n[nH]c(C)c1S(=O)(=O)N1CCCC(C(=O)Nc2ccc(Br)cc2)C1 (stereo not drawn),2.22% (inactive) and -57.1% (active)
13,COCCNC(=O)c1ccc(N2CCC3(CC2)OCCO3)c([N+](=O)[O-])c1,-74.3% (active)
14,CCCCOC(=O)c1[nH]c(C)c(C(=O)OC)c1C,-0.924% (inactive)
15,O=C1CSC(=S)N1/N=C/c1ccc(O)c([N+](=O)[O-])c1,-20.2% (inactive)
16,Cc1cccc2c1cnn2C(=O)CCC(=O)NC1CCCCC1,11.5% (inactive)
17,CCCOc1ccc(C(=O)Nc2ccc3oc(-c4cccc(Cl)c4Cl)nc3c2)cc1,6.25% (inactive)
18,COc1ccc(S(=O)(=O)NCC(c2ccc(N(C)C)cc2)N2CCc3ccccc32)cc1OC (stereo not drawn),-64.5% (active)
19,CC(Sc1oc(-c2ccco2)nc1S(=O)(=O)c1ccc(Br)cc1)c1ccccc1 (stereo not drawn),6.94% (inactive)
20,O=C(Nc1ccc2ccccc2c1)Nc1ccc2snnc2c1,-44.8% (active)
